Data as given in PubChem BioAssay.
Inconclusive results are not listed. The source made the active and inactive calls.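 How the source made its calls, unless noted: active means viability loss from added drug above about 55%, and viability with drug at most 40%, in both replicates (limit read from the data, passing the limit was not always enough); inconclusive means both conditions met in only one replicate; inactive means neither replicate meets both conditions.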

What was measured:
[1] = reduced viability of SK-BR-3 breast cancer cells – cell-based, 24 h, human, pilot screen (AID 572;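 active means viability at or below 10% of carrier control in both of two separate runs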;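 further: compound exposure lasted between 18 and 24 h rather than exactly 24 h; 100% = carrier-treated control wells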); conditions: SK-BR-3 viability, CellTiter-Glo luminescence, at 10 µM, stronger effect = lower value
[2] = HUVEC growth inhibition – cell-based, human, primary screen (AID 575;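 active means viability at or below 30% in both replicate assays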;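 further: 100% = median of untreated cell wells with 0.1% DMSO on each plate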); conditions: HUVEC proliferation, CellTiter-Glo luminescence, 72 h; at 10 µM; stronger effect = lower value
[3] = H69AR cell proliferation blockers – human, duplicate replicates, primary screen (AID 580;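 active means viability at or under a set limit in both replicates, limit being median viability minus 3 SD, cut at about 48% in these data, passing the limit was not always enough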;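 further: 100% = mean luminescence of untreated wells and 0% = no signal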); conditions: H69AR lung tumor cells viability, ATP luminescence, 72 h; at 10 µM; stronger effect = lower value
[4] = MRP1 drug-resistance reversers in H69AR cells – cell-based, doxorubicin co-treatment, pilot screen (AID 601); conditions: CellTiter-Glo, 72 h, at 10 µM; for differential viability (reversal): stronger effect = higher value
[5] = Her2 expression decrease, cell viability multiplex – SKBR3 breast tumor cells, AlphaScreen, ATP viability, primary screen (AID 461;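 active means Her2 level under about 52% in both replicate screens, with viability over 70% of control, limit read from the data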;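 on Her2 level: lower value means less Her2 protein in the cells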;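 on viability: percent of carrier control wells set as 100% viability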); conditions: SKBR3 Her2 protein level, 18-24 h, measured here: SKBR3 viability, ATP luminescence, at 10 µM
[6] = target: Receptor tyrosine-protein kinase erbB-2 (Homo sapiens) (UniProt P04626); experiment: as above; conditions: 18-24 h, at 10 µM, stronger effect = lower value
Receptor tyrosine-protein kinase erbB-2 (Homo sapiens), sequence (P04626 whole entry, looked up): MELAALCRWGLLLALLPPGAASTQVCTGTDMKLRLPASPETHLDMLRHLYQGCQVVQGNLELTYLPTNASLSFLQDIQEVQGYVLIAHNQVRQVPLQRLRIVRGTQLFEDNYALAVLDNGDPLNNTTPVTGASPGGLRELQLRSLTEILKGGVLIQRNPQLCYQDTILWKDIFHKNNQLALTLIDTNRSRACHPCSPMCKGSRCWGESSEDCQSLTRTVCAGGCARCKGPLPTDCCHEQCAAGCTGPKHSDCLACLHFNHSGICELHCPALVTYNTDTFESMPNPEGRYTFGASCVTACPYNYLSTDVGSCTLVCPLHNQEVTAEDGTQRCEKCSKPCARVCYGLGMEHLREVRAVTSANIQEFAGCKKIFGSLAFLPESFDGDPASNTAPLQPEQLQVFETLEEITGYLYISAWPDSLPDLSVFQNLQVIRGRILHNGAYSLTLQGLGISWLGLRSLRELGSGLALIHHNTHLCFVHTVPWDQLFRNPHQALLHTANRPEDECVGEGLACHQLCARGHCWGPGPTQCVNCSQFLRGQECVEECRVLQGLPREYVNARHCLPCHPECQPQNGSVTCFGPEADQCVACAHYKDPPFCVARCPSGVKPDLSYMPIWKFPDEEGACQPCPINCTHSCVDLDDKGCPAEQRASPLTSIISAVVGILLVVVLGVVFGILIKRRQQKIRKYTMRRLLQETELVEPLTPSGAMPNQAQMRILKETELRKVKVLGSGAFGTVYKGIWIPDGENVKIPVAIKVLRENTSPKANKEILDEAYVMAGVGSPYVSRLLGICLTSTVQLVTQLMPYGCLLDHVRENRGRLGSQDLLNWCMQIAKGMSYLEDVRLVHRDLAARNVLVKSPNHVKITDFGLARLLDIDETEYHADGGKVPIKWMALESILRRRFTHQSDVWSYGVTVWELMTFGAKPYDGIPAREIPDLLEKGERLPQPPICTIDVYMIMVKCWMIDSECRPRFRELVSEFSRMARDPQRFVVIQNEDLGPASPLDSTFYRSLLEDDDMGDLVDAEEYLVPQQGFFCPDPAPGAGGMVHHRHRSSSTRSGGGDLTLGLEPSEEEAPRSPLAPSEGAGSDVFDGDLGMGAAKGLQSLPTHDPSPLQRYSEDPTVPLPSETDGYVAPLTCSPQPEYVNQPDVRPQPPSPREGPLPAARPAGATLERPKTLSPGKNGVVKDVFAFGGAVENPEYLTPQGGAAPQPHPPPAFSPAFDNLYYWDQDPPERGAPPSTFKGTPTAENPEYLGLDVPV

[7] = yeast transport mutant growth inhibition pilot in 384-well plates, post-Golgi transport modulator project (AID 636; in the data active means inhibition above about 31%); conditions: absorbance 615 nm, about 18 h, stronger effect = higher value
[8] = growth suppression of yeast trafficking mutant, preliminary HTS, modulators of trafficking downstream of Golgi apparatus project, 1536-format plate, OD 615 nm (AID 637; in the data active means inhibition above about 30%); conditions: yeast transport mutant growth, absorbance 615 nm, 18 h; stronger effect = higher value
[9] = S. cerevisiae growth inhibition in permissive medium (OD615), pilot counter-assay for S. cerevisiae lifespan shortening project, permissive growth control (AID 705;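 active means growth inhibition above 25% in both replicates, a cutoff set 3 SD above the mean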); conditions: OD615, 24 h, at 10 µM, stronger effect = higher value
[10] = S. cerevisiae growth inhibition in restrictive medium, OD615, pilot screen, restrictive growth control, yeast lifespan reduction project (AID 706;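 active means growth inhibition above a set limit, 3 SD over mean compound inhibition, in both replicates, cut at about 43% in these data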;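 further: modified DeaD lifespan yeast strain shifted to restrictive glucose medium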); conditions: OD615, 48 h, at 10 µM, stronger effect = higher value
[11] = doxorubicin toxicity protection in MRP-1 cells – H69AR cells, CellTiter-Glo, duplicate, MRP-1 activator project, pilot screen (AID 807;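 active means viability increase at or above a cutoff of the median across tested compounds plus 3 SD, cut at about 8.5% in these data, passing the limit was not always enough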;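 further: compound pretreatment 18-22 h then 72 h combined with doxorubicin; 0% = doxorubicin alone and 100% = vehicle without doxorubicin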); conditions: H69AR viability with doxorubicin, CellTiter-Glo luminescence; at 10 µM; stronger effect = higher value
[12] = viability of HCT116 without oncogenic beta-catenin – human colon tumor cells, pilot screen (AID 823;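 active means cell viability at or below a set limit in both duplicate runs, the limit being the all-compound median minus 4 SD, cut at about 23% in these data, passing the limit was not always enough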;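 further: 0% = wells killed by 20 µM Hyamine and 100% = untreated DMSO cell wells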); conditions: HCT116 beta-catenin knockout viability, CellTiter-Glo, 60 h; at 10 µM; stronger effect = lower value
[13] = viability of PTEN-null HCT116 cells – cell-based, HCT116 clonal line, CellTiter-Glo, pilot screen (AID 824;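 active means viability at or below 27.92% in each of two runs, the all-compound median minus 4 SD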;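 further: 0% = 20 µM Hyamine control and 100% = vehicle cell control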); conditions: HCT116 PTEN-deleted viability, 60 h, at 10 µM, stronger effect = lower value
[14] = RAM pathway blockade in budding yeast – dse1pr::URA3 reporter, 5-FOA selection, pilot screen (AID 869;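 active means inhibition over a set limit, the all-compound mean plus 3 SD, in both replicate runs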;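 further: 0% = DMSO wells with no growth and 100% = 10 µM 1-NA-PP1 with full growth; RAM network block rescues cells from 5-FOA so hits raise OD615 growth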); conditions: S. cerevisiae dse1pr::URA3 5-FOA growth, OD615, 2 d; at 10 µM; stronger effect = higher value; strain carries analog-sensitive mutant Cbk1 kinase
[15] = H69AR cells + 2 uM doxorubicin, measured here: viability with 2 uM doxorubicin, stronger effect = lower value
[16] = H69AR cells, compound alone cytotoxicity

| Structure (SMILES) | viability [1] | viability [2] | viability [3] | differential viability (reversal) ([4]; H69AR cells + 2 uM doxorubicin) | viability [4, 15] [%] | viability [4, 16] [%] | viability [5] [%] | Her2 level [6] | inhibition [7] | inhibition [8] | growth inhibition [9] | growth inhibition [10] | viability increase [11] | viability [12] | viability [13] | inhibition [14] |
| --- | --- | --- | --- | --- | --- | --- | --- | --- | --- | --- | --- | --- | --- | --- | --- | --- |
| OC(CCN1CCCC1)(c1ccccc1)C1CCCCC1 (configuration not stated) | 93% (inactive) | 69.5% (inactive) | 95.9% (inactive) | 6.63% (inactive) | 89.3 | 95.9 | – | – | – | – | – | – | – | – | – | – |
| CC1=C(C(=O)OCC(C)C)C(c2cc3c(cc2Br)OCO3)NC(=O)N1C (configuration not stated) | 99% (inactive) | – | 88.9% (inactive) | -12.5% (inactive) | 101 | 88.9 | 99 | 75% (inactive) | -1.82% (inactive) | -3.83% (inactive) | 0.885% (inactive) | -13.9% (inactive) | -2.54% (inactive) | 81.2% (inactive) | 68.4% (inactive) | -0.395% (inactive) |
| COc1ccc(-c2noc(COc3ccc(C)c(C)c3)n2)cc1OC | 110% (inactive) | 108% (inactive) | 94.1% (inactive) | -2.45% (inactive) | 96.6 | 94.1 | – | – | -7.3% (inactive) | -1.64% (inactive) | – | – | – | – | – | – |
| O=C(NCC(=O)N(Cc1cccs1)C(C(=O)NC1CCCC1)c1ccncc1)c1ccco1 (configuration not stated) | 102% (inactive) | 109% (inactive) | 85.7% (inactive) | 2.2% (inactive) | 83.5 | 85.7 | – | – | -0.54% (inactive) | 16.4% (inactive) | – | – | – | – | – | – |
| CCN1CCN(Cc2nc3c(c(=O)[nH]c(=O)n3C)n2Cc2ccccc2Cl)CC1 | – | 87.9% (inactive) | 92% (inactive) | -4.17% (inactive) | 96.2 | 92 | 80.5 | 114% (inactive) | -0.51% (inactive) | -3.17% (inactive) | – | – | – | – | – | – |
| CC(C)N=c1cc2n(-c3ccc(Cl)cc3)c3ccccc3nc-2cc1Nc1ccc(Cl)cc1 | 102% (inactive) | 9.11% (active) | 64.4% (inactive) | -6.59% (inactive) | 71 | 64.4 | – | – | – | – | – | – | – | – | – | – |
| COc1cccc(NC(=O)N(CCCN2CCOCC2)C(C)c2cc3cccc(OC)c3o2)c1 (configuration not stated) | 65% (inactive) | 99.9% (inactive) | 93.2% (inactive) | -3.43% (inactive) | 96.6 | 93.2 | – | – | -8.08% (inactive) | -0.55% (inactive) | – | – | – | – | – | – |
| CNCCCC1c2ccccc2C=Cc2ccccc21 | 82% (inactive) | 69.5% (inactive) | 92% (inactive) | 15.2% (inactive) | 76.7 | 92 | – | – | – | – | – | – | – | – | – | – |
| C=C(C)COc1ccc(-c2nc(N)ncc2-c2ccc(OC)cc2)c(O)c1 | 160% (inactive) | – | – | 1.44% (inactive) | 31.8 | 33.2 | 160 | 73% (inactive) | -1.56% (inactive) | 7.17% (inactive) | – | – | – | – | – | – |
| CCOC(=O)c1cc(-c2ccc3c(c2)OCO3)nc2onc(C)c12 | 110% (inactive) | – | 67.2% (inactive) | -3.71% (inactive) | 70.9 | 67.2 | 110 | 89.5% (inactive) | -4.93% (inactive) | 2.9% (inactive) | – | – | – | – | – | – |
| Cn1c(=O)n(CCN2CCOCC2)c(=O)c2c1nc1n2CCN1c1ccccc1 | – | 52.8% (inactive) | 67.9% (inactive) | 4.43% (inactive) | 63.5 | 67.9 | 41.5 | 102% (inactive) | 3.51% (inactive) | -2.54% (inactive) | – | – | – | – | – | – |
| c1ccc(Cn2nnnc2C(c2cccs2)N2CCSCC2)cc1 (configuration not stated) | 98% (inactive) | 93.1% (inactive) | 81.6% (inactive) | -2.6% (inactive) | 84.2 | 81.6 | – | – | -3.97% (inactive) | -4.35% (inactive) | – | – | – | – | – | – |
| O=C(NC1CCCc2ccccc21)C1CCN(c2nnc(-n3cccc3)s2)CC1 (configuration not stated) | 84.5% (inactive) | – | 97.3% (inactive) | 6.74% (inactive) | 90.6 | 97.3 | 84.5 | 94.5% (inactive) | 1.41% (inactive) | -2% (inactive) | -1.88% (inactive) | -6.53% (inactive) | -4.06% (inactive) | 89.5% (inactive) | 85% (inactive) | 1.14% (inactive) |
| CCN(CCCCOC(=O)c1ccc(OC)c(OC)c1)C(C)Cc1ccc(OC)cc1 (configuration not stated) | 88% (inactive) | 64.4% (inactive) | 78.9% (inactive) | 6.16% (inactive) | 72.8 | 78.9 | – | – | – | – | – | – | – | – | – | – |
| COc1ccccc1NC1=NC(c2ccc(Cl)cc2)N=C(N)N1 (configuration not stated) | 91% (inactive) | 68.2% (inactive) | 10% (active) | -30.4% (inactive) | 40.5 | 10 | – | – | -5.27% (inactive) | 0% (inactive) | – | – | – | – | – | – |
| CN(C)CCCN1c2ccccc2Sc2ccccc21 | 66.5% (inactive) | 74.2% (inactive) | 74.7% (inactive) | -8.33% (inactive) | 83 | 74.7 | – | – | – | – | – | – | – | – | – | – |
| Cc1cc(C)c2c(=O)[nH]c(=O)n(Cc3ccccc3)c2n1 | – | 81.7% (inactive) | 95.7% (inactive) | 10.9% (inactive) | 84.8 | 95.7 | 64 | 75.5% (inactive) | -5.26% (inactive) | 6.55% (inactive) | – | – | – | – | – | – |
| CCn1c2ccccc2c2cc(N)ccc21 | 117% (inactive) | – | – | -6.75% (inactive) | 56.8 | 50 | 117 | 91.5% (inactive) | -5.73% (inactive) | 1.59% (inactive) | – | – | – | – | – | – |
